The values that follow come from PubChem BioAssay (NCI).

About 83,000 compounds went through this panel and 20% of them were active in at least one assay; those are over-represented in the sample as a whole.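 In brief: 96-well plates, 48 h treatment, single concentration, percent growth endpoint.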 A number with no mark means an inactive call. Activity calls are given as the source filed them. The calls were made as follows: active = growth percent below 10; inactive = the rest.

Test systems include SK-MEL-2 melanoma; EKVX NSCLC; SN12C renal; UO-31 renal; TK-10 renal; ACHN renal; CAKI-1 renal; A498 renal; CCRF-CEM leukemia; MOLT-4 leukemia; SR leukemia; RPMI-8226 leukemia; OVCAR-8 ovarian; OVCAR-4 ovarian; SK-OV-3 ovarian; IGROV1 ovarian; OVCAR-3 ovarian; HS 578T breast; NCI/ADR-RES ovarian; OVCAR-5 ovarian.
What all share (test): NCI-60 one-dose screen, 48 h (100 = growth as untreated, 0 = no growth, -100 = all killed)
Common to all, as to conditions: 10 µM unless noted

Consider `O=C(O)CC1S/C(=N/N=C/c2nc3ccccc3s2)NC1=O` (stereo not given), for which the growth in the test with SK-MEL-2 melanoma was 116%; with EKVX NSCLC, 54.7%; in the test with SN12C renal, 101%; in the test on UO-31 renal, 52.7%; with TK-10 renal it was 104%; in the test with ACHN renal, 78.3%. Moreover, the growth is 77.3% in the test on CAKI-1 renal; 155% with A498 renal; 93% in the test with CCRF-CEM leukemia; 95.2% in the test with MOLT-4 leukemia; 79.8% in the test with SR leukemia; 88.8% in the test with RPMI-8226 leukemia. Moreover, the growth with OVCAR-8 ovarian was 98.5%; in the test with OVCAR-4 ovarian, 82.1%; in the test with SK-OV-3 ovarian, 122%; in the test on IGROV1 ovarian it was 103%; in the test with OVCAR-3 ovarian it was 88.4%; in the test with HS 578T breast it was 90.9%. Further, the growth in the test on NCI/ADR-RES ovarian is 99.3%.

In the case of `NS(=O)(=O)c1cccc(Nc2nc(SCC(=O)c3ccc(F)cc3)nc3ccccc23)c1`, the growth in the test on SK-MEL-2 melanoma is -47% (active); with EKVX NSCLC, 28%; with SN12C renal it was 15.8%; in the test with UO-31 renal it was 17.9%; in the test on TK-10 renal, 44.6%; with ACHN renal, 25.9%. For the same compound, the growth in the test on CAKI-1 renal is 21.9%; with A498 renal, 71.1%; in the test on CCRF-CEM leukemia, 1.38% (active); with MOLT-4 leukemia, 2.93% (active); in the test on SR leukemia it was 8.61% (active); in the test on RPMI-8226 leukemia, -2.61% (active). For the same compound, the growth is 16.4% in the test on OVCAR-8 ovarian; 15.6% with OVCAR-4 ovarian; 38.3% in the test with SK-OV-3 ovarian; 13.9% with IGROV1 ovarian; 0.387% (active) in the test on OVCAR-3 ovarian; 7.8% (active) in the test on HS 578T breast. In the test with NCI/ADR-RES ovarian, the growth was 26.7%.

For the compound `O=C(/C=C1\C(=O)N(Cc2ccccc2)c2ccccc21)c1cc2ccccc2oc1=O`, the growth in the test on SK-MEL-2 melanoma was 109%; in the test on EKVX NSCLC, 79.6%; with SN12C renal, 93%; with UO-31 renal it was 42.9%; with TK-10 renal it was 84.6%; in the test with ACHN renal, 17.9%. The growth in the test with CAKI-1 renal is 69.9%; in the test with A498 renal it was 144%; in the test with CCRF-CEM leukemia it was 43.6%; in the test on MOLT-4 leukemia it was 31.9%; in the test with SR leukemia it was 22.5%; with RPMI-8226 leukemia, 98.8%. Further, the growth in the test with OVCAR-8 ovarian was 98%; in the test with OVCAR-4 ovarian, 84.5%; in the test with SK-OV-3 ovarian it was 109%; with IGROV1 ovarian, 67.4%; in the test with OVCAR-3 ovarian, 38.6%; in the test with HS 578T breast, 89.3%. Also, the growth with NCI/ADR-RES ovarian is 91.3%.

Take `O=C1CC(c2ccc(I)cc2)OC2C=Cc3ccccc3C12` (stereo not given): the growth in the test with SK-MEL-2 melanoma is 98.8%; with EKVX NSCLC, 82.9%; in the test on SN12C renal it was 99%; in the test on UO-31 renal, 85.8%; in the test on TK-10 renal, 139%; in the test on ACHN renal, 109%. In addition, the growth in the test on CAKI-1 renal is 91.7%; with A498 renal it was 119%; in the test on CCRF-CEM leukemia it was 94.4%; with MOLT-4 leukemia it was 96%; in the test on SR leukemia, 88.9%; with RPMI-8226 leukemia, 87.2%. Further, the growth with OVCAR-8 ovarian is 104%; in the test with OVCAR-4 ovarian it was 96.7%; in the test with SK-OV-3 ovarian, 96.7%; in the test with IGROV1 ovarian, 119%; with OVCAR-3 ovarian, 125%; in the test on NCI/ADR-RES ovarian, 104%.

`COc1cccc(C(N)=Nc2ccc(OCCCCCCCCn3cncn3)cc2)c1`: the growth in the test on SK-MEL-2 melanoma was 14%; in the test on EKVX NSCLC, 37.4%; in the test with SN12C renal it was 20.6%; in the test on UO-31 renal, 39.5%; with TK-10 renal it was 57%; in the test on ACHN renal it was 28%. In addition, the growth in the test with CAKI-1 renal is 40.3%; with A498 renal it was 94.3%; in the test with CCRF-CEM leukemia, 16.4%; in the test with MOLT-4 leukemia, 16.8%; in the test on SR leukemia it was 10.4%; with RPMI-8226 leukemia, 14.2%. Further, the growth in the test with OVCAR-5 ovarian was 29.6%; with OVCAR-4 ovarian, 55.5%; in the test on SK-OV-3 ovarian, 41.7%; with IGROV1 ovarian, 27.3%; in the test with HS 578T breast it was 37.2%.

Consider `CCOC(=O)c1ccc(NC(=S)NC(=O)c2cccc(NC(=O)c3ccc(C)cc3)c2)cc1`, for which the growth with SK-MEL-2 melanoma was 88.9%; in the test on EKVX NSCLC, 74.7%; with SN12C renal it was 31%; in the test on UO-31 renal it was 63.9%; with TK-10 renal it was 89.2%; with ACHN renal, 75.5%. In addition, the growth in the test on CAKI-1 renal is 76.8%; with A498 renal, 105%; in the test with CCRF-CEM leukemia, 78.3%; with MOLT-4 leukemia, 70.4%; with SR leukemia, 54.5%; with RPMI-8226 leukemia it was 62.4%. Further, the growth with OVCAR-8 ovarian was 28.9%; in the test with OVCAR-4 ovarian, 27.8%; in the test on SK-OV-3 ovarian it was 73.5%; in the test with IGROV1 ovarian, 73.6%; with OVCAR-3 ovarian it was 61.4%; in the test with HS 578T breast, 53.4%. Also, the growth in the test with NCI/ADR-RES ovarian was 65.9%.

As for `N#Cc1cc(-c2ccnc(Nc3ccc(N4CCN(C5COC5)CC4)cc3)n2)ccc1N1CCCC1`, the growth in the test on SK-MEL-2 melanoma was 84.5%; with EKVX NSCLC, 90.9%; in the test on SN12C renal, 52.1%; in the test on UO-31 renal, 30.5%; with TK-10 renal it was 66.9%; with ACHN renal, 50.3%. Also, the growth in the test on CAKI-1 renal is 18.1%; in the test with A498 renal it was 71.2%; in the test on CCRF-CEM leukemia it was 43.4%; with MOLT-4 leukemia, 40.4%; in the test with SR leukemia, 23%; in the test with RPMI-8226 leukemia it was 36.6%. The growth in the test on OVCAR-8 ovarian was 79.5%; in the test with OVCAR-4 ovarian it was 43.9%; in the test with SK-OV-3 ovarian, 52.8%; in the test on IGROV1 ovarian it was 55.3%; in the test on OVCAR-3 ovarian, 94.5%; in the test on HS 578T breast, 21.6%. The growth with NCI/ADR-RES ovarian was 92.2%.
